Source: PubChem BioAssay (Tox21)
Inconclusive results are not listed. Calls of active or inactive are those of the source. Unless noted, calls come from the whole dose curve; as a rule, active = well fitted curve in the direction sought with a large enough effect in the repeat runs; inconclusive = weak or mixed curves; inactive = no such curve, though single readings can be large; an effect the other way counts as inactive or inconclusive.

Key:
[1] = biological target: Peroxisome proliferator-activated receptor delta (Homo sapiens) (UniProt Q03181); experiment: qHTS assay to identify small molecule agonists of the peroxisome proliferator-activated receptor delta (PPARd) signaling pathway (AID 743212; calls by dose curve; note: % is set by controls: 0 for no effect and ±100 for the full control effect)
How it was run: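 A PPARd-bla HEK293H line with beta-lactamase under an Upstream Activator Sequence is treated with compounds at 37 C. Substrate loading for 2 h at room temperature precedes the fluorescence measurement.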

[2] = qHTS assay to identify small molecule antagonists of the peroxisome proliferator-activated receptor delta (PPARd) signaling pathway - cell viability counter screen (AID 743213); note: % is set by controls: 0 for no effect and ±100 for the full control effect; nearly all actives have a fitted effect of over 50% in size
How it was run: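 Same-well viability: cells pre-incubated 5 h, dosed with compound plus 300 nM L165041, kept 17 h at 37 C, FRET substrate 2 h RT, then CellTiter-Glo 30 min RT and luminescence.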

[3] = biological target: Bile acid receptor (Homo sapiens) (UniProt Q96RI1); experiment: qHTS assay to identify small molecule antagonists of the farnesoid-X-receptor (FXR) signaling pathway (AID 743217; active = well fitted inhibition curve with a large enough effect in the signal ratio in the repeat runs, not every such curve was filed as active; the % refers to the signal ratio; note: % is set by controls: 0 for no effect and ±100 for the full control effect)
How it was run: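 Antagonist mode against 50 uM (final) chenodeoxycholic acid stimulation in FXR-bla HEK 293T cells, 16 h at 37 °C. Inhibition detected as reduced beta-lactamase activity via LiveBLAzer B/G FRET fluorescence after 2 h at room temperature.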

[4] = qHTS assay to identify small molecule agonists of the farnesoid-X-receptor (FXR) signaling pathway - cell viability counter screen (AID 743218); note: % is set by controls: 0 for no effect and ±100 for the full control effect; nearly all actives have a fitted effect of over 45% in size
How it was run: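 Cytotoxicity counter-screen run in parallel, same wells: FXR-UAS-bla HEK 293T cells dosed 16 h at 37 C, viability read by CellTiter-Glo luminescence after 30 min at room temperature.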

[5] = qHTS assay to identify small molecule antagonists of the farnesoid-X-receptor (FXR) signaling pathway - cell viability counter screen (AID 743221; active = well fitted cell-killing curve with a large enough effect in the repeat runs, not every such curve was filed as active; note: % is set by controls: 0 for no effect and ±100 for the full control effect; nearly all actives have a fitted effect of over 50% in size)
How it was run: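 In GeneBLAzer FXR-UAS-bla HEK 293T cells stimulated with 50 uM chenodeoxycholic acid (final), compounds acted for 16 h at 37 C. Viability was assessed afterwards by CellTiter-Glo luminescence.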

[6] = biological target: Vitamin D3 receptor (Homo sapiens) (UniProt P11473); experiment: qHTS assay to identify small molecule agonists of the vitamin D receptor (VDR) signaling pathway (AID 743222; calls by dose curve; note: % is set by controls: 0 for no effect and ±100 for the full control effect)
How it was run: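 Quantitative HTS agonist-mode screen: compounds in DMSO were pin-transferred onto VDR-bla cells and incubated 16 h at 37C, 5% CO2. Reporter activity was detected with LiveBLAzer B/G FRET substrate after 2 h at room temperature.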

[7] = biological target: Vitamin D3 receptor (Homo sapiens) (UniProt P11473); experiment: qHTS assay to identify small molecule antagonists of the vitamin D receptor (VDR) signaling pathway (AID 743223; active = well fitted inhibition curve with a large enough effect in the signal ratio in the repeat runs, not every such curve was filed as active; the % refers to the signal ratio; note: % is set by controls: 0 for no effect and ±100 for the full control effect)
How it was run: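 Agonist 1alpha,25-dihydroxyvitamin D3 (3 nM in well) was added with each compound to VDR-bla cells preincubated 4 h. Cells stood 16 h at 37C, then FRET substrate 2 h at room temperature; fluorescence intensity recorded.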

[8] = qHTS assay to identify small molecule agonists of the vitamin D receptor (VDR) signaling pathway - cell viability counter screen (AID 743224); note: series mostly up to about 63 µM; % is set by controls: 0 for no effect and ±100 for the full control effect; nearly all actives have a fitted effect of over 50% in size
How it was run: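 Viability is measured in the same wells as the VDR-bla reporter assay: after 16 h compound treatment and 2 h substrate loading, CellTiter-Glo is added and luminescence read 30 min later.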

[9] = qHTS assay to identify small molecule antagonists of the vitamin D receptor (VDR) signaling pathway - cell viability counter screen (AID 743225); note: % is set by controls: 0 for no effect and ±100 for the full control effect; nearly all actives have a fitted effect of over 50% in size
How it was run: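 Luminescent cell viability (CellTiter-Glo) in VDR-bla HEK 293T cells after 16 h compound exposure at 37C in the presence of 3 nM final 1-alpha,25-dihydroxy vitamin D3.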

[10] = qHTS assay to identify small molecule agonists of the NFkB signaling pathway - cell viability counter screen (AID 1159515; calls by dose curve; note: series mostly up to about 61 µM; % is set by controls: 0 for no effect and ±100 for the full control effect; nearly all actives have a fitted effect of over 55% in size)
How it was run: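 Multiplexed viability readout: after the 5 hr compound exposure and 1.5 hr FRET substrate step, CellTiter-Glo reagent went into the same NFkB-bla ME-180 wells; ATP luminescence was measured after 30 min at room temperature.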

[11] = qHTS assay to identify small molecule agonists of the endoplasmic reticulum stress response signaling pathway (AID 1159516; active = well fitted activation curve with a large enough effect in the signal ratio in the repeat runs, not every such curve was filed as active; the % refers to the signal ratio; note: % is set by controls: 0 for no effect and ±100 for the full control effect)
How it was run: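 Tox21 10K library screened in quantitative HTS format on ESRE-bla HeLa cells, a beta-lactamase reporter under ER stress response element control; 5 hr treatment, FRET read.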

[12] = qHTS assay to identify small molecule antagonists of the retinoid-related orphan receptor gamma (ROR-gamma) signaling pathway - cell viability counter screen (AID 1159520)
How it was run: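 Tet-on ROR gamma CHO cells (1,000/well) were plated 4 hr, given compounds in DMSO for 2 hr at 37 C, then induced with 1 uM final doxycycline for 16 hr. Viability was read as ATP by CellTiter-Glo luminescence after 30 min.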

[13] = biological target: Nuclear receptor ROR-gamma (Homo sapiens) (UniProt P51449); experiment: qHTS assay to identify small molecule antagonists of the retinoid-related orphan receptor gamma (ROR-gamma) signaling pathway (AID 1159521)
How it was run: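 CHO cells expressing RORγ under a TET-on promoter, luciferase under RORE control. Dox 1 uM final, 16 h; compounds added 2 h prior. Luminescence decrease measured.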

[14] = qHTS assay to identify small molecule agonists of the AP-1 signaling pathway - cell viability counter screen (AID 1159525; calls by dose curve; note: nearly all actives have a fitted effect of over 55% in size)
How it was run: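 ME-180 AP-1-bla, 2500 cells/well, Opti-MEM + 0.5% dialyzed FBS; overnight 37 °C; cpd 15-pt titration, 5 h 37 °C; CellTiter-Glo 30 min RT; luminescence read; normalised to TOAB and DMSO controls.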

[15] = qHTS assay to identify small molecule agonists of the AP-1 signaling pathway (AID 1159526; calls by dose curve; note: % is set by controls: 0 for no effect and ±100 for the full control effect)
[16] = qHTS assay to identify small molecule agonists of the peroxisome proliferator-activated receptor delta (PPARd) signaling pathway - cell viability counter screen (AID 743211); note: % is set by controls: 0 for no effect and ±100 for the full control effect; nearly all actives have a fitted effect of over 55% in size
How it was run: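 Luminescent ATP viability assay (CellTiter-Glo, 30 min RT) in UAS-bla HEK293H cells carrying the PPAR delta reporter construct, 3000 cells/well, after a 17 h compound treatment at 37 C.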

[17] = biological target: Bile acid receptor (Homo sapiens) (UniProt Q96RI1); experiment: qHTS assay to identify small molecule agonists of the farnesoid-X-receptor (FXR) signaling pathway (AID 743220; active = well fitted activation curve with a large enough effect in the signal ratio in the repeat runs, not every such curve was filed as active; the % refers to the signal ratio; note: % is set by controls: 0 for no effect and ±100 for the full control effect)
How it was run: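 Beta-lactamase reporter under UAS control in GeneBLAzer FXR HEK 293T cells (5000/well) measured with LiveBLAzer FRET substrate after 2 h at room temperature. Compound exposure lasted 16 h at 37C.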

[18] = qHTS assay to identify small molecule agonists of the endoplasmic reticulum stress response signaling pathway - cell viability counter screen (AID 1159517; calls by dose curve)
How it was run: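 CellTiter-Glo was added to wells already read for beta-lactamase FRET, and luminescence was recorded 30 min later. Cells: ESRE-bla HeLa, 1,500 per well, compound exposure 5 hr at 37 C.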

[19] = biological target: Peroxisome proliferator-activated receptor delta (Homo sapiens) (UniProt Q03181); experiment: qHTS assay to identify small molecule antagonists of the peroxisome proliferator-activated receptor delta (PPARd) signaling pathway (AID 743215; active = well fitted inhibition curve with a large enough effect in the signal ratio in the repeat runs, not every such curve was filed as active; the % refers to the signal ratio)
How it was run: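 Inhibition of L165041-driven (300 nM final) PPARd signaling is scored in HEK293H UAS-bla cells. Exposure lasts 17 h at 37 C; beta-lactamase activity is then read by FRET substrate fluorescence after 2 h at room temperature.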

Bile acid receptor (Homo sapiens), sequence (Q96RI1 whole entry, looked up): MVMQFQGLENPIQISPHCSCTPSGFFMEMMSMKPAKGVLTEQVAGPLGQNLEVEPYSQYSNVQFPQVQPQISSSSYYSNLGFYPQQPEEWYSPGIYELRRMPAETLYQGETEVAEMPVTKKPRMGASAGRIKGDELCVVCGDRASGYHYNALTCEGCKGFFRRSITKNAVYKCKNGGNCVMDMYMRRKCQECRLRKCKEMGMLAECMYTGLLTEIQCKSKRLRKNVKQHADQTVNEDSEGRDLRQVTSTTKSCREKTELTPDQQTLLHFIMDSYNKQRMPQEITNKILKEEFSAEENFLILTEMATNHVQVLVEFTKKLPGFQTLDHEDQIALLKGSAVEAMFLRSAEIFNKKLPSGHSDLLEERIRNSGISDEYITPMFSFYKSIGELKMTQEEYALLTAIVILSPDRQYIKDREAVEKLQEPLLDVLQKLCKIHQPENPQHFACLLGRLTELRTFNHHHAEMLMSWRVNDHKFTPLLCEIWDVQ
Peroxisome proliferator-activated receptor delta (Homo sapiens), sequence (Q03181 whole entry, looked up): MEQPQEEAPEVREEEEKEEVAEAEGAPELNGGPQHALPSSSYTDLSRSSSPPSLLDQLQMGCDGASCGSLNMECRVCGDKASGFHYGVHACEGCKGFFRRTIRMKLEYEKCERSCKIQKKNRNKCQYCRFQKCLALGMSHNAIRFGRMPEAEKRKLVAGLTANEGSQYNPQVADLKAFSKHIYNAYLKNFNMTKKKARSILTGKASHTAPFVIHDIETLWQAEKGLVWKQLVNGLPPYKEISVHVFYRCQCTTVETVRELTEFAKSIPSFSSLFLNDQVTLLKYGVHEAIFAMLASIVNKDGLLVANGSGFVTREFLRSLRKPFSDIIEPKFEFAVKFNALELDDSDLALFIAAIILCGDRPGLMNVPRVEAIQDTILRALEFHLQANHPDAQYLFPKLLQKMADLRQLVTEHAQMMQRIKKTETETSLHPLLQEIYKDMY
Vitamin D3 receptor (Homo sapiens), sequence (P11473 whole entry, looked up): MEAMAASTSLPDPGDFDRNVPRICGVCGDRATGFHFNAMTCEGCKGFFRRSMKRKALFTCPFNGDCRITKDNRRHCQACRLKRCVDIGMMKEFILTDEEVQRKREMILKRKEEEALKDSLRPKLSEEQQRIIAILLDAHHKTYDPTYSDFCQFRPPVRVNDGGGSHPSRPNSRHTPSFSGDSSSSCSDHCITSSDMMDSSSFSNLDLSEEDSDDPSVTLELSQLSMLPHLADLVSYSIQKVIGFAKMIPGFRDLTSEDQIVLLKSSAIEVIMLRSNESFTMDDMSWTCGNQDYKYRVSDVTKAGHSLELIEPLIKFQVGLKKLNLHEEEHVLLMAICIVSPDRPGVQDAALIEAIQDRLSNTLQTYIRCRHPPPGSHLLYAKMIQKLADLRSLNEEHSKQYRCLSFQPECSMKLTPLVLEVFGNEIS

Cc1ccc(Cl)cc1N
inactive: outcome [1] | Potency [2] | outcome [3] | Potency [4] | Potency [5] | outcome [6] | outcome [7] | Potency [8] | Potency [9] | Potency [10] | Potency [11] | Potency [12] | Potency [13] | Potency [14] | outcome [15]

CCCCCCCCCCCCCOC(=O)CCSCCC(=O)OCCCCCCCCCCCCC
inactive: Potency [16] | outcome [1] | Potency [2] | outcome [3] | Potency [4] | Potency [17] | Potency [5] | outcome [7] | Potency [8] | Potency [9] | Potency [10] | Potency [11] | activity, negative = cytotoxicity [12] 0.433% [at 19 µM] | activity change, negative = inhibition [13] -3.96% [at 19 µM] | viability change, negative = cytotoxic [14] -10.6% [at 15.8 µM] | activation [15] -14.2% [at 15.8 µM]

CCCCCCCC/C=C/C(=O)O
inactive: Potency [16] | Potency [2] | Potency [4] | Potency [5] | outcome [6] | outcome [7] | Potency [8] | Potency [9] | Potency [10] | Potency [18] | Potency [12] | Potency [13] | Potency [14] | outcome [15]

CCCCCCC(O)CCOC(C)=O (centres undefined)
inactive: outcome [1] | Potency [2] | Potency [19] | outcome [3] | Potency [4] | Potency [17] | Potency [5] | outcome [6] | Potency [8] | Potency [9] | Potency [10] | Potency [11] | Potency [12] | Potency [13] | Potency [14] | outcome [15]

Cc1cc([N+](=O)[O-])ccc1N
inactive: outcome [1] | Potency [2] | outcome [3] | Potency [4] | Potency [5] | outcome [7] | Potency [8] | Potency [9] | Potency [10] | Potency [11] | Potency [12] | Potency [14] | outcome [15]

CCCCCCCC/C=C\CCCCCCCC(=O)OCCO
inactive: Potency [16] | Potency [2] | Potency [19] | Potency [4] | Potency [8] | Potency [9] | Potency [11] | Potency [12] | Potency [13] | Potency [14]

O=C(O)c1ccc(O)cc1O
inactive: Potency [16] | outcome [1] | Potency [2] | outcome [3] | Potency [4] | Potency [17] | Potency [5] | outcome [6] | outcome [7] | Potency [8] | Potency [9] | Potency [18] | Potency [12] | Potency [13] | Potency [14] | outcome [15]

Nc1nc(-c2ccc([N+](=O)[O-])cc2)cs1
inactive: Potency [16] | Potency [4] | Potency [5] | Potency [9] | Potency [10] | Potency [11] | Potency [12] | Potency [13] | Potency [14] | outcome [15]

CC(CCc1ccc(O)cc1)NCCc1ccc(O)c(O)c1 (centres undefined)
inactive: Potency [16] | outcome [1] | outcome [3] | Potency [4] | Potency [17] | Potency [5] | Potency [8] | Potency [9] | Potency [10] | Potency [18] | Potency [12] | Potency [13] | Potency [14] | outcome [15]
